The results in this text go back to PubChem BioAssay (NCI).

About 83,000 compounds went through this panel and 20% of them were active in at least one assay; those are over-represented in the sample as a whole.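 Single-dose data. Exposure time 48 hours. Values below 10 considered active.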 Values without a mark were called inactive. Active and inactive are the calls of the source.

What all share (assay): NCI-60 one-dose screen, 48 h (100 = growth as untreated, 0 = no growth, -100 = all killed)
Conditions in all cases: 10 µM unless noted

For assay [1], the system named is DU-145 prostate.
Assay [2] has as its system K-562 leukemia.
For assay [3], the system named is MALME-3M melanoma.
Assay [4] relates to MDA-MB-231 breast.
Assay [5] concerns RXF 393 renal.
Assay [6] relates to SF-268 CNS.
Assay [7] has as its system SF-539 CNS.
The subject of assay [8] is UACC-257 melanoma.
The subject of assay [9] is M14 melanoma.
In assay [10] the test system is HCT-15 colon.
Assay [11] has as its system HT29 colon.
For assay [12], the system named is SNB-75 CNS.
The test system of assay [13] is SNB-19 CNS.
The subject of assay [14] is U251 CNS.
Assay [15] concerns PC-3 prostate.
The test system of assay [16] is SK-MEL-5 melanoma.
In assay [17] the test system is UACC-62 melanoma.
The subject of assay [18] is LOX IMVI melanoma.
Assay [19] relates to SK-MEL-28 melanoma.

As for `COc1ccc(C(=O)C(C#N)c2cc(OC)c(OC)c(OC)c2)cc1` (stereo unspecified), the growth in [1] is 114%; in assay [2], 98.1%; in assay [3] it was 106%; in assay [4] it was 115%; in assay [5] it was 103%; in [6] it was 114%. The growth was 93.8% in assay [7]; 97.4% in assay [8]; 102% in assay [9]; 102% in [10]; 99.2% in assay [11]; 90.7% in [12]. Also, the growth in assay [13] is 108%; in assay [14] it was 98.2%; in assay [15], 99%; in assay [16] it was 102%; in [17], 105%; in assay [18], 97.8%. Further, the growth in assay [19] was 104%.

`N=c1n(Cc2ccccc2)c(N)cc(=O)n1Cc1ccccc1`: the growth in assay [1] is -19.6% (active); in assay [2] it was 21%; in assay [3], 23.3%; in assay [4] it was 83%; in [5] it was -15.5% (active); in assay [6], 2.59% (active). The growth is 12.5% in assay [7]; 43.8% in assay [8]; 84.6% in assay [9]; 45.8% in assay [10]; 26.8% in assay [11]; 36.6% in assay [12]. The growth in [13] was 52.8%; in [14], 25.4%; in assay [15], 37.5%; in assay [16], 2.83% (active); in assay [17], 33.8%; in assay [18] it was 14.2%. The growth in assay [19] is 60.8%.

Take `O=C1C2=C(C(=O)c3c(O)ccc(O)c31)N(c1ccc(N3CCOCC3)nc1)Cc1ccccc1O2`: the growth in [1] is -98% (active); in assay [2] it was -17.5% (active); in assay [3], -91.6% (active); in [4] it was -89.6% (active); in [5] it was -92.1% (active); in assay [6], -42.5% (active). Besides, the growth in [7] was -72.1% (active); in [8], -92% (active); in [9], -89.3% (active); in assay [10], -77.4% (active); in [11] it was -47.7% (active); in assay [12], -19.8% (active). The growth in assay [13] is 12.2%; in assay [14], 0.735% (active); in assay [15], 1.08% (active); in [16], -75% (active); in assay [17] it was -66.7% (active); in assay [18], -66.8% (active). Further, the growth in assay [19] was -77% (active).

`Clc1cc(Br)ccc1-c1ccc(CNCC2CCNCC2)o1`: the growth in [1] was 62.4%; in assay [2], 18.9%; in assay [3], -4.35% (active); in [4], 50.8%; in assay [5] it was 64.8%; in assay [6], 45%. Moreover, the growth in assay [7] was 29.6%; in [8], 79.6%; in [9] it was 55.2%; in assay [10], 55.1%; in [11], 31.7%; in [12], 9.93% (active). For the same compound, the growth in assay [13] is 42.1%; in assay [14], 16.9%; in assay [15], 54.1%; in assay [16], 61.5%; in assay [17], 59.4%; in assay [18] it was 23.4%. In addition, the growth in assay [19] is 42.3%.

Take `CC(CN1CCN(CCOCCO)CC1)CN1c2ccccc2Sc2ccc(Cl)cc21` (stereo unspecified): the growth in assay [1] is 70.3%; in assay [2], 6.64% (active); in [3] it was 45.1%; in assay [4], 29.9%; in [5] it was 56.8%; in assay [6] it was 63.8%. In addition, the growth in [7] was 79.2%; in [8], -3.9% (active); in [9], 5.98% (active); in assay [10] it was 32.7%; in [11], -30.1% (active); in [12], 69.7%. Besides, the growth is 100% in assay [13]; 58.6% in assay [14]; 43.9% in assay [15]; 16.1% in assay [16]; -42.8% (active) in assay [17]; 20.5% in assay [18]. Also, the growth in assay [19] was 49%.

Turning to `COC1CC(N)C2OC(c3ccccc3)OCC2O1` (stereo unspecified), the growth was 115% in [1]; 93.9% in [2]; 106% in assay [3]; 98.3% in [4]; 115% in [5]; 108% in assay [6]. The growth is 101% in assay [7]; 95.4% in assay [8]; 107% in [9]; 97.1% in assay [10]; 103% in assay [11]; 71.4% in assay [12]. For the same compound, the growth in assay [13] was 103%; in assay [14], 99.8%; in assay [15], 105%; in assay [16], 105%; in assay [17], 101%; in assay [18], 98.8%. Further, the growth in assay [19] was 105%.

As to `COc1cccc(NC(=O)[C@H](C(C)C)n2c(=O)[nH]c3ccccc3c2=O)c1`, the growth in assay [1] was 107%; in assay [2] it was 90.4%; in assay [3], 104%; in assay [4], 107%; in assay [5] it was 109%; in assay [6], 111%. Also, the growth in assay [7] is 102%; in [8] it was 96.5%; in [9], 107%; in assay [10] it was 104%; in [11] it was 101%; in [12] it was 102%. Moreover, the growth in assay [13] was 117%; in assay [14], 96.8%; in [15] it was 95.1%; in assay [16], 99.2%; in assay [17] it was 107%; in [18], 99.7%. Besides, in assay [19], the growth is 114%.

On to `CCCCCCCCCCCCCCCCOc1ccc(S(=O)(=O)N(C)C)cc1[N+](=O)[O-]`, for which the growth is 113% in assay [1]; 112% in assay [2]; 86.8% in [3]; 88.9% in [4]; 61.7% in assay [5]; 97.5% in [6]. Moreover, the growth in assay [7] was 89.6%; in assay [8], 108%; in assay [9], 106%; in assay [10], 97.2%; in assay [11] it was 96.4%; in assay [12], 21.2%. Further, the growth in assay [13] is 78.9%; in assay [14], 50.6%; in [15], 94.4%; in assay [16] it was 101%; in assay [17] it was 86.7%; in assay [18], 120%. Besides, the growth in assay [19] was 107%.

For the compound `COc1cccc(NC(=O)c2c(-c3ccccc3)c(-c3ccccc3)n[nH]c2=O)c1`, the growth in [1] is 106%; in [2], 81.9%; in assay [3], 101%; in assay [4], 102%; in assay [5] it was 103%; in [6], 105%. Besides, the growth in [7] is 101%; in assay [8], 97.9%; in [9], 103%; in assay [10], 97.6%; in assay [11], 101%; in assay [12] it was 77.9%. Moreover, the growth is 93.4% in assay [13]; 101% in assay [14]; 94.6% in [15]; 99.4% in [16]; 92.9% in assay [17]; 96.3% in assay [18]. The growth in [19] was 102%.
